In PubChem BioAssay (NCATS):
Records with an inconclusive call do not appear. Unmarked numbers belong to inactive results. The source made the active and inactive calls. The call rests on the fitted dose curve; in most records, active means well fitted inhibition curve with a large enough effect in the polarisation, with a control signal flat (not every such curve was filed as active); inconclusive means small, poorly fitted or top-dose-only effect, or effect the other way; inactive means flat fitted curve, though single readings scatter; the % refers to the polarisation.

Target: Peptidyl-prolyl cis-trans isomerase NIMA-interacting 1 (Homo sapiens) (UniProt Q13526)
Assay: qHTS Validation Assay to Find Inhibitors of Pin1 (AID 504536)
Details: Pin1 fluorescence polarization peptide binding assay; series mostly up to 57.5 µM; activity, negative = inhibition: at the top concentration
Source text: NIH Molecular Libraries Probe Production Network [MLPCN]
NIH Chemical Genomics Center [NCGC]
The unique chemical properties of Pro allow for the adoption of two completely distinct amide bond conformations (cis and trans). Peptidyl-prolyl cis/trans isomerases (PPIases) are evolutionary conserved enzymes that catalyze cis/trans isomerization of peptidyl-prolyl peptide bonds. Distinct from all other PPIases such as cyclophilins and FK506-binding proteins (FKBPs), Pin1 binds a subset of phos.Ser/Thr-Pro-containing proteins using its protein-targeting WW domain and isomerizes only specific phos.Ser/Thr-Pro bonds, which cannot be effectively catalyzed by other known PPIases.
Pin1-catalyzed conformational regulation can control a spectrum of activities of many key regulators in diverse cellular processes such as cell growth, genotoxic and other stress responses, immune response, germ cell development, neuronal differentiation and survival. Pin1 has emerged as a novel molecular timer that modulates its multiple targets at various steps of a given cellular process to synergistically control the amplitude and duration of a cellular response or process. Importantly, Pin1 is tightly regulated by multiple levels and its deregulation has an important role in a growing number of pathological conditions, including cancer, Alzheimer's disease, aging, asthma and microbial infection, providing a potentially new therapeutic option.
The goal of this screen is to find small-molecule inhibitors of Pin1 using a fluorescence polarization competition assay. A HiFluor-488-labeled peptide binds to the active site of Pin1 and can be displaced by compounds. Compounds were screened as a concentration-titration series that ranged from 57 uM to 0.7 nM.
NCGC Assay Protocol Summary:
Pin1 (0.6 uM) was dispensed into black, solid 1536-well plates at 2 uL/well in 10 mM HEPES (pH 7.5), 10 mM NaCl, 0.01% Tween20, 1 mM DTT, and 1% glycerol. Then, 23 nL of compounds or DMSO were delivered to each well using a pin tool. Two uL of Pin1-1b-HiFluor488 peptide (10 mM HEPES (pH 7.5), 10 mM NaCl, 0.01% Tween20, 1 mM DTT, and 1% glycerol, 0.02 uM Pin1-1b-HiFluor488) was then dispensed, and plates were incubated at room temperature for 10 min. The plates were measured on a ViewLux plate reader for fluorescence polarization signal using a 480/20 nM nm excitation filter and 540/25 nM nm S and P emission filters with a 20 second exposure. The %Activity was determined from the corrected fluorescence polarization values. Unlabeled Pin1-1c peptide was used as a control (3.5 mM two-fold serial; 20 uM final concentration) along with a 1x (0.3 uM) and 0x (no-enzyme) Pin1 enzyme control to normalize %Activity of identified inhibitors; 0x enzyme values corresponded to 100%Activity (full inhibition), while 1x Pin1 enzyme values were used to normalize 0%Activity (no inhibition).
Concentration-response curves were fitted to the signals arising from the resulting fluorescence polarization. The concentration-effect curves were then classified based on curve quality (r2), response magnitude and degree of measured activity, and compounds were subsequently categorized based on their curve class.
Keywords: Peptidyl prolyl isomerase, Pin1, fluorescence polarization, MLSMR, MLPCN, NIH Roadmap, qHTS, NCGC

Peptidyl-prolyl cis-trans isomerase NIMA-interacting 1 (Homo sapiens), sequence (Q13526 whole entry, looked up): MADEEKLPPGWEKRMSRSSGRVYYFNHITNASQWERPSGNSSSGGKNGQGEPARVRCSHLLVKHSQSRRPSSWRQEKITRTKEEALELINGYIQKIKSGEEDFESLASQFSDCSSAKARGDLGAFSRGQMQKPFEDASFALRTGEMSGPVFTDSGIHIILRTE

Row | SMILES | activity, negative = inhibition [%] | outcome
1 | CC(Cc1ccc(O)cc1)NCC(O)c1cc(O)cc(O)c1 (stereo not given) | 2.64 | 
2 | C[C@]12N[C@H](Cc3ccccc31)c1ccccc12 | -1.41 | 
3 | c1ccc2sc(C3(N4CCCCC4)CCCCC3)cc2c1 | 0.452 | 
4 | Cc1nccc2c1[nH]c1ccccc12 | 1.87 | 
5 | CN1C2CCC1CC(OC(=O)c1cc(Cl)cc(Cl)c1)C2 (stereo not given) | -4.13 | 
6 | c1ccc(C2(c3ccccc3)CC2C2=NCCN2)cc1 (stereo not given) | 0.34 | 
7 | NCc1cc(=O)[nH]o1 | -12.6 | 
8 | Clc1cnc(Oc2ccc(Oc3ncc(Cl)cc3Cl)cc2)c(Cl)c1 | 18.2 | 
9 | O=C(N[C@H]1CN2CCC1CC2)c1ccc(Cl)cc1 | 0.703 | 
10 | COc1cc(C(O)CN)ccc1O (stereo not given) | -3.61 | 
11 | c1ccc(CCCN2CCN(CCOC(c3ccccc3)c3ccccc3)CC2)cc1 | 10.8 | 
12 | NC(CCP(=O)(O)O)C(=O)O (stereo not given) | 1.29 | 
13 | NC(=O)CN1CC(O)CC1=O (stereo not given) | 0.617 | 
14 | CC(=O)NCCc1c[nH]c2ccccc12 | -2.23 | 
15 | COC(=O)[C@@H](N)CCCN=C(N)N[N+](=O)[O-] | -0.742 | 
16 | O=C(O)Cc1cnc[nH]1 | -0.032 | 
17 | O=C(O)[C@@H]1CCN1 | -1.09 | 
18 | CNCCc1c[nH]c2ccc(O)cc12 | -0.932 | 
19 | C#CCOC(=O)C1=CCCN(C)C1 | 2.15 | 
20 | CCCCc1ccc(C(=O)O)nc1 | -0.0825 | 

Row | SMILES | activity, negative = inhibition [%] | outcome
21 | NC(=NCCC[C@H](N)C(=O)O)N[N+](=O)[O-] | 16.8 | 
22 | C=CCN1CC[C@]23CCCCC2[C@H]1Cc1ccc(O)cc13 (stereo not given in full) | 11.5 | 
23 | CC[C@@]1(O)C(=O)OCc2c1cc1n(c2=O)Cc2cc3ccccc3nc2-1 | -0.14 | 
24 | NC1CCc2cc(O)c(O)cc2C1 (stereo not given) | -6.23 | 
25 | S=C(NC1CCCCC1)N1CCC(c2cnc[nH]2)CC1 | -3.24 | 
26 | CCCN(CCC)[C@@H]1CCc2ccc(O)cc2C1 | 12.3 | 
27 | C[C@]12CCC3C(CC[C@H]4C[C@H](O)CC[C@]34C)C1CC[C@@H]2C(=O)CO (stereo not given in full) | 12.1 | 
28 | CC(C)Oc1cccnc1N(C)C1CCN(Cc2ccccc2)CC1 | 1.44 | 
29 | NCCc1c[nH]c2ccccc12 | 5.02 | 
30 | C[C@@H](N)Cc1cnc[nH]1 | 0.345 | 
31 | O=C(O)CC[N+](=O)[O-] | 0.473 | 
32 | O=C1CCCN1CC#CCN1CCCC1 | -3.04 | 
33 | Cn1cnc(CCN)c1 | -11.9 | 
34 | CN[C@@H]1C[C@@H](c2ccc(Cl)c(Cl)c2)c2ccccc21 | 0.286 | 
35 | CC(C)NC(C)Cc1ccc(I)cc1 (stereo not given) | 0.717 | 
36 | NC(CP(=O)(O)O)C(=O)O (stereo not given) | 4.35 | 
37 | CCCN1CCO[C@@H]2c3cc(O)ccc3OC[C@H]21 |  | inactive
38 | NC1CC1c1ccccc1 (stereo not given) | 33.9 | 
39 | O=C(Cc1ccc(Cl)c(Cl)c1)N1CCCCC1CN1CCCC1 (stereo not given) | -13.1 | 
40 | NC(N)=NOCCC(N)C(=O)O (stereo not given) | -1.21 | 
